Source: PubChem
TDP1 cell CPT: DT40-hTDP1 cell growth loss with CPT; chicken DT40 Tdp1-/-;hTDP1 cells + 20 nM CPT, ATP luminescence, 48 h; Potency, µM (highest dose often 46.2 µM), inactives show at the highest dose activity change, negative = growth inhibition, actives largely listed as inhibitors; 420,000 compounds, 12% hits; note: nearly all actives have a fitted effect of over 55% in size
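Cell growth measured by CellTiter-Glo luminescence after a minimum 48 h, 37 C compound exposure with 20 nM CPT in Tdp1-knockout DT40 cells stably expressing hTDP1, seeded 400/well; qHTS titration format.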
HT1080NT lethal: kills 2HG-producing HT-1080-NT fibrosarcoma cells; HT-1080-NT fibrosarcoma viability, CellTiter-Glo ATP luminescence, 48 h; Potency, µM (highest dose often 46.1 µM), for the others: at the highest dose activity, negative = less viability, actives largely listed as cytotoxic; 360,000 compounds, 1.6% hits; AID 686970;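 note: NT is the 2HG producing partner of a matched IDH1 knockdown line; 0% = DMSO-treated cells and -100% = media-only wells without cells; nearly all actives have a fitted effect of over 55% in size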
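Fibrosarcoma NT cells, 750 per well in 5% FBS RPMI, were exposed to compound for 48 hours. Viability: CellTiter-Glo luminescence.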
KB-3-1 tox: KB-3-1 parental cell cytotoxicity. 400,000 compounds, 1.4% hits. KB-3-1 viability, CellTiter-Glo ATP luminescence, 72 h. Potency, µM (doses to about 46.1 µM), actives largely listed as cytotoxic. AID 1347075; note: nearly all actives have a fitted effect of over 60% in size
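Cells are dispensed, compounds pinned in, plates held at 37 °C for 72 h, then CellTiter-Glo is added and luminescence read after 10 minutes. Cell line: parental KB-3-1 in phenol-red-free DMEM, 10% FBS.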
DT40 TDP1 no CPT: qHTS for Inhibitors of human tyrosyl-DNA phosphodiesterase 1 (TDP1): qHTS in cells in absence of CPT; DT40 Tdp1-/- hTDP1 cells, no CPT, ATP luminescence, 48 h; Potency, µM (top dose mostly 46.2 µM), without a hit: top-dose activity change, negative = growth inhibition, hits mostly inhibitors; 420,000 compounds, 15% hits; note: nearly all actives have a fitted effect of over 55% in size
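Compound effects on proliferation are scored in DT40 Tdp1-/-;hTDP1 cells in the absence of CPT. ATP levels (CellTiter-Glo luminescence) are recorded after a ≥48 hr, 37 °C incubation.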
KB-V1 MDR tox: KB-V1 MDR subline cytotoxicity. KB-V1 MDR cells viability, CellTiter-Glo, 72 h. Potency, µM (highest dose often 46.1 µM), most hits filed as cytotoxic. 400,000 compounds, 3.4% hits. AID 1347076; note: nearly all actives have a fitted effect of over 60% in size
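Cells of the MDR subline KB-V1 are plated, dosed with compound at multiple concentrations, and incubated 72 h at 37 degrees C; CellTiter-Glo is then added and luminescence read after 10 min.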
HT1080 IDH1KD tx: HT-1080 IDH1 knockdown cell toxicity (counter line); HT-1080 IDH1 knockdown viability, ATP luminescence, 48 h; Potency, µM (top dose mostly 46.1 µM), without a hit: at the highest dose activity, negative = toxicity, actives largely listed as cytotoxic; 360,000 compounds, 2% hits; AID 686971;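 note: 0% = DMSO wells and -100% = cell-free medium wells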
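In this qHTS, HT-1080 cells depleted of IDH1 are exposed for 48 h at 37 °C to compound titrations. Toxicity is scored from CellTiter-Glo luminescence, with DMSO as full viability and medium alone as none.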
* hit, by the source's call; ! = a repeat was not active; [ ] = remark or other dose. Hits are enriched below; roughly 19% of the tested compounds scored in any of these assays. Calls come from the whole dose curve; as a rule, active = well fitted curve in the direction sought with a large enough effect; inconclusive = small, poorly fitted or top-dose-only effect, or another doubt; inactive = no such curve, though single readings can be large; an effect the other way counts as inactive or inconclusive. Unless noted, % is set by controls: 0 for no effect and ±100 for the full control effect; potency is the fitted concentration of half-maximal effect.

Screening COc1ccc(NC(=O)c2ccc3c(c2)c(C)c(C)n3Cc2ccc(F)cc2)c(OC)c1 returned TDP1 cell CPT 18µM*, KB-3-1 tox inactive, DT40 TDP1 no CPT 21µM* and KB-V1 MDR tox inactive.
Screening C=CCn1c(SCC(=O)Nc2ccc3c(c2)OCCO3)nnc1-c1ccco1 returned TDP1 cell CPT -21%, HT1080NT lethal 3%, KB-3-1 tox inactive, DT40 TDP1 no CPT inconclusive, KB-V1 MDR tox 9.2µM* and HT1080 IDH1KD tx 0%.
`Cc1ccc(C)c(N(C(=O)CCC(=O)Nc2cc(C)on2)C(C(=O)NC2CCCC2)c2ccco2)c1` (stereo not drawn) gave TDP1 cell CPT 16µM*, HT1080NT lethal 21%, KB-3-1 tox inactive, DT40 TDP1 no CPT 23µM*, KB-V1 MDR tox inactive and HT1080 IDH1KD tx 21%.
`Cc1noc(C)c1S(=O)(=O)N(C)C[C@H]1Oc2ccc(NS(=O)(=O)c3ccccc3)cc2C(=O)N([C@H](C)CO)C[C@@H]1C` gave TDP1 cell CPT 5%, HT1080NT lethal 7%, KB-3-1 tox inactive, DT40 TDP1 no CPT -9%, KB-V1 MDR tox inactive and HT1080 IDH1KD tx 11%.
For COCCCNc1nc2c(S(=O)(=O)c3ccccc3)nnn2c2ccc(Cl)cc12 the results were TDP1 cell CPT -1%, KB-3-1 tox inactive, DT40 TDP1 no CPT -6% and KB-V1 MDR tox inactive.
Cn1cc(C(=O)C(=O)N2CCCc3ccccc32)c2ccccc21 was read as TDP1 cell CPT 16µM*, HT1080NT lethal inconclusive, KB-3-1 tox inconclusive, DT40 TDP1 no CPT 13µM*, KB-V1 MDR tox inconclusive and HT1080 IDH1KD tx inconclusive.
For CS(=O)(=O)N1CCC2(CCCN(Cc3ccccc3)C2)CC1 the results were TDP1 cell CPT 7% and DT40 TDP1 no CPT -9%.
C#CCOCCOCCOCCNc1nc(N2CCN(C(=O)CCCCCCCCCCNC(=O)Cn3cc(CCCCCN)nn3)CC2)nc(N2CCN(C(=O)CCCCCCCCCCNC(=O)[C@@H]([C@H](C)O)n3cc(C)nn3)CC2)n1 was read as TDP1 cell CPT inconclusive, HT1080NT lethal -5%, KB-3-1 tox inconclusive, DT40 TDP1 no CPT inconclusive, KB-V1 MDR tox inactive and HT1080 IDH1KD tx -15%.
`CCN(CC)CCNC(=O)Cn1ncc2c([nH]c3ccccc32)c1=O` gave TDP1 cell CPT 10%, KB-3-1 tox inactive, DT40 TDP1 no CPT 8% and KB-V1 MDR tox inactive.
COC(=O)CCC(=O)NC(=S)Nc1sc(C)c(C)c1C(N)=O was read as TDP1 cell CPT 0.16µM*, HT1080NT lethal inconclusive, KB-3-1 tox 0.65µM*, DT40 TDP1 no CPT 0.15µM*, KB-V1 MDR tox 1.6µM* and HT1080 IDH1KD tx 0.33µM*.
`COc1ccc(Cl)cc1NC(=O)CCS(=O)(=O)c1cccc2nonc12` gave TDP1 cell CPT inconclusive, KB-3-1 tox inactive, DT40 TDP1 no CPT inconclusive and KB-V1 MDR tox inactive.
For O=c1c2ccccc2nc(-c2ccc(Cl)c(Cl)c2)n1O the results were TDP1 cell CPT 6.5µM*, HT1080NT lethal -10%, KB-3-1 tox inconclusive, DT40 TDP1 no CPT 5.2µM*, KB-V1 MDR tox inconclusive and HT1080 IDH1KD tx -1%.
Screening CCN(CC)S(=O)(=O)c1ccc2c(c1)c(=O)c(C(=O)N1CCN(c3cc(C)ccc3C)CC1)cn2C returned TDP1 cell CPT -18%, KB-3-1 tox inactive, DT40 TDP1 no CPT inconclusive and KB-V1 MDR tox inactive.
`Cc1cccc(-c2nc(S(=O)(=O)c3ccc(F)cc3)c(N3CCN(c4ccccc4)CC3)o2)c1` gave TDP1 cell CPT inconclusive, KB-3-1 tox inactive, DT40 TDP1 no CPT inconclusive and KB-V1 MDR tox inactive.
`COC(=O)c1ccccc1NC(=O)CSc1nnc2cc(C)c3cc(C)cc(C)c3n12` gave TDP1 cell CPT inconclusive, KB-3-1 tox inactive, DT40 TDP1 no CPT inconclusive and KB-V1 MDR tox inactive.
For CCCCOc1ccc(OC(=O)Nc2cc(Cl)ccc2OC)cc1 the results were TDP1 cell CPT 18µM*, HT1080NT lethal -17%, KB-3-1 tox inactive, DT40 TDP1 no CPT 15µM*, KB-V1 MDR tox inactive and HT1080 IDH1KD tx -17%.
`CCOC(=O)Cn1c(=O)n(-c2cccc(Cl)c2)c2nc(-c3ccccc3Cl)nc(C(N)=O)c21` gave KB-3-1 tox inactive and KB-V1 MDR tox inactive.
For O=C(NCC(c1cccnc1)N1CCN(Cc2ccccc2)CC1)C(=O)Nc1cccc(F)c1 (stereo not drawn) the results were TDP1 cell CPT 26µM*, KB-3-1 tox inactive, DT40 TDP1 no CPT 23µM* and KB-V1 MDR tox inactive.
CCOC(=O)c1c(C)[nH]c(C(=O)OCc2ccc(F)cc2)c1C was read as TDP1 cell CPT -9%, HT1080NT lethal 3%, KB-3-1 tox inactive, DT40 TDP1 no CPT 2%, KB-V1 MDR tox inactive and HT1080 IDH1KD tx 11%.
For COc1ccc(-c2nc3c(Cl)cc(C(F)(F)F)cn3c2Cc2ccsc2)cc1OC the results were TDP1 cell CPT inconclusive, HT1080NT lethal 9%, KB-3-1 tox inactive, DT40 TDP1 no CPT inconclusive, KB-V1 MDR tox inactive and HT1080 IDH1KD tx 2%.
Cn1cnc([N+](=O)[O-])c1Sc1nnc(-c2cccnc2)n1C was read as TDP1 cell CPT inconclusive, HT1080NT lethal -15%, KB-3-1 tox inactive, DT40 TDP1 no CPT inconclusive, KB-V1 MDR tox inactive and HT1080 IDH1KD tx -10%.
Screening CCN1CCN(c2ccc(NC(=O)c3ccc4c(c3)[nH]c(=O)n4Cc3ccc(F)cc3)cc2)CC1 returned TDP1 cell CPT 18µM*, HT1080NT lethal -19%, KB-3-1 tox inactive, DT40 TDP1 no CPT 29µM*, KB-V1 MDR tox inactive and HT1080 IDH1KD tx -23%.
COc1ccc(NC(=S)N2CCN(c3ccc([N+](=O)[O-])cc3)CC2)cc1OC was read as TDP1 cell CPT 10µM*, HT1080NT lethal -22%, KB-3-1 tox inactive, DT40 TDP1 no CPT 12µM*, KB-V1 MDR tox inconclusive and HT1080 IDH1KD tx -14%.
Cc1ccc(CNC(=O)CSc2nc3n[nH]c(C)c3c(=N)n2-c2cccc(C)c2)cc1 was read as TDP1 cell CPT 13µM*, HT1080NT lethal inconclusive, KB-3-1 tox inconclusive, DT40 TDP1 no CPT 9.2µM*, KB-V1 MDR tox inactive and HT1080 IDH1KD tx inconclusive.
Screening CC12CCC(=O)N1C(C(=O)OCc1c(Cl)cccc1Cl)CS2 (stereo not drawn) returned TDP1 cell CPT -2%, HT1080NT lethal -7%, KB-3-1 tox inactive, DT40 TDP1 no CPT -22%, KB-V1 MDR tox inactive and HT1080 IDH1KD tx 1%.
Screening O=C(NC1CCCC(C(F)(F)F)C1)c1ccc([N+](=O)[O-])o1 (stereo not drawn) returned TDP1 cell CPT inconclusive, HT1080NT lethal inconclusive, KB-3-1 tox inconclusive, DT40 TDP1 no CPT 18µM*, KB-V1 MDR tox inconclusive and HT1080 IDH1KD tx inconclusive.
